High-throughput results (PubChem)
Sampled rows, rich in hits. Any-hit rate of the full collection: about 1.1%.
TrxR1 substrate: qHTS Assay for Substrates of Mammalian Selenoprotein Thioredoxin Reductase 1 (TrxR1): qHTS. Thioredoxin reductase 1, cytoplasmic (Rattus norvegicus), O89049. purified TrxR1 substrate turnover, NADPH consumption readout. Potency, µM (doses to about 114 µM), without a hit: at the top dose activity change, negative = substrate turnover. 390,000 tested, 0.01% active. AID 588456, 2011; further: potency means the concentration at half of the fitted maximal effect; nearly all actives have a fitted effect of over 50% in size
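Rat TrxR1, dispensed at 90 nM, was prereduced with 400 uM NADPH (final) for 5 min at ~22 deg C, then incubated with compound 15 min before 400 uM selenite. A first-read NADPH fluorescence drop versus no-compound background flagged substrates.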
PI4K2A block: qHTS for small molecular inhibitors of PI4K2A; AID 1346378, 2018; activity change, negative = inhibition, % at 76.9 µM; Phosphatidylinositol 4-kinase type 2-alpha (Homo sapiens), Q9BTU6; purified PI4K2A, ADP-Glo luminescence, 1 h; active compounds read low; 420,000 tested, 0.13% active; in the data active means activity change below about -50%; inconclusive means mostly about -30% to -49%;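 further: -100% = wells without enzyme as full effect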
Target sequence (Q9BTU6 whole entry, looked up): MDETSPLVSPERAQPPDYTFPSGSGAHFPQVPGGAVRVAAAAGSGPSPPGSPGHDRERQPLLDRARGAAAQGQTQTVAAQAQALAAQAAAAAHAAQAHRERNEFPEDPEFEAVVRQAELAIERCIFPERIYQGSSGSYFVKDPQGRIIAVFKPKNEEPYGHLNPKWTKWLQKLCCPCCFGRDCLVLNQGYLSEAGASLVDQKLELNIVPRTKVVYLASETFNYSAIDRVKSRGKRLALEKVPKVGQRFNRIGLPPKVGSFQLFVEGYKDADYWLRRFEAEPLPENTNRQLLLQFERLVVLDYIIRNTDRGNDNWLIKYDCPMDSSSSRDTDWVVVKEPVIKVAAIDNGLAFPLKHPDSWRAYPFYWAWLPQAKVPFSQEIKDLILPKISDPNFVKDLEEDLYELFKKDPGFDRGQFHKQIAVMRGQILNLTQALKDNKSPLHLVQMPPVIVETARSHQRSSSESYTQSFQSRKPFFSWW
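Compounds are screened against recombinant PI4K2A using PI as substrate and ATP, the latter dispensed at 300 microM. Reactions run one hour at ambient temperature before ADP-Glo detection; full inhibition defined by wells lacking enzyme.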
GALK inh: qHTS Assay for Inhibitors of Human Galactokinase (GALK); 270,000 tested, 0.007% active; AID 1868, 2009; Potency, µM (highest dose often 57.5 µM), inactives show at the highest dose activity change, negative = inhibition, hits mostly inhibitors; Purified GALK, Kinase-Glo residual ATP luminescence; P51570; further: potency means the concentration at half of the fitted maximal effect
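Compounds were pin-transferred into ATP buffer (35 uM final), then GALK plus galactose (5 nM, 100 uM final) was added. After 1 h at room temperature, Kinase-Glo Plus was added and luminescence read after 10 min.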
TrxR1 inh: qHTS Assay for Inhibitors of Mammalian Selenoprotein Thioredoxin Reductase 1 (TrxR1): qHTS; AID 588453, 2011; Potency, µM (titrated, usually from 114 µM), for inactives: at the top dose activity change, negative = inhibition, most hits filed as inhibitors; recombinant rTrxR1, NADPH fluorescence consumption, selenite substrate; 390,000 tested, 1% active; further: potency means the concentration at half of the fitted maximal effect; nearly all actives have a fitted effect of over 65% in size
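Rat TrxR1 (90 nM in the dispensed reagent) was pre-reduced with 400 uM NADPH for 5 min at room temperature, then incubated with compound for 15 min. After 400 uM selenite was added, NADPH fluorescence (Ex 340/Em 450 nm) was followed for 8 min.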
Numbers without * were called inactive; ? = inconclusive; nt = no result shown; [ ] = dose if it differs, or a comment. Unless noted, the call rests on the fitted dose curve; in most records, active means well fitted curve in the direction sought with a large enough effect; inconclusive means small, poorly fitted or top-dose-only effect, or another doubt; inactive means no such curve, though single readings can be large; an effect the other way counts as inactive or inconclusive. Unless noted, on the % scale 0 is the no-effect control and ±100 the full control effect.

SMILES	TrxR1 substrate	PI4K2A block	GALK inh	TrxR1 inh
COC(=O)c1c(NC(=O)CCS(=O)(=O)c2ccccc2)sc2c1CCN(C)C2	-1.4%	3.0	-0.2%	?
COc1ccc(S(=O)(=O)N2CN(Cc3ccco3)c3nc4ccccc4nc32)cc1	21.7%	-10.7	-1.8%	35.5µM*
CCOC(=O)/C=C/C(=O)OCC(=O)NCc1ccccc1	3.2%	2.6	-0.2%	25.1µM*
Cc1ccc(CCn2c3c(c4cc(Cl)ccc42)CN(C)CC3)cn1	nt	-4.8	nt	nt
CCOC(=O)NC1(NCc2ccccc2)Oc2ccccc2O1	2.5%[57.1 µM]	7.9	-3.4%	31.6µM*
CC1(C)COC(c2ccc(F)c([N+](=O)[O-])c2)=N1	-9.0%	5.4	0.1%	17.8µM*
Cc1ccc(/C=C2/C(=O)ON=C2c2ccccc2)o1	-6.1%	-19.2	-3.4%	3.98µM*
COc1ccc(-c2nc(S(=O)(=O)c3ccccc3)c(N3CCOCC3)o2)cc1	-3.0%	3.9	0.2%	39.8µM*
Cc1nn(CCCC(=O)Nc2cc(C(F)(F)F)ccc2Cl)c(=O)c2c1sc1ccccc12	-0.8%	1.4	nt	19.1%
Cc1c(C(c2cc(O)ccc2O)c2c(C)n(C)n(-c3ccccc3)c2=O)c(=O)n(-c2ccccc2)n1C	-0.3%	0.4	nt	70.8µM*
O=C(Nc1ccc2nc3n(c(=O)c2c1)CCCCC3)c1cc([N+](=O)[O-])ccc1F	-3.9%	0.5	-2.1%	-9.5%
CCCn1nc(C(=O)Oc2ccc3c(C)cc(=O)oc3c2)c2ccccc2c1=O	702.2%	-2.5	1.5%	50.1µM*
CCC(=O)O[C@]1(C(=O)COC)[C@@H](C)C[C@H]2[C@@H]3CCC4=CC(=O)C=C[C@]4(C)C3(F)[C@@H](O)C[C@@]21C (stereo not given in full)	nt	-0.4	nt	nt
Cc1ncc2c(c1OC(=O)c1ccccc1)COC(C)(C)OC2	3.2%	-0.1	4.3%	5.1%
Cc1ccc2c(c1)c1ccc3c(c1n2C)C(=O)C=CC3=O	2.5%	-21.8	nt	39.8µM*
Cc1cccc(Cn2cnc3c(cnn3C(C)(C)C)c2=O)c1	-9.1%	nt	nt	1.2%
C[N+]1(CC(=O)c2ccccc2)CCc2ccccc2C1 (stereo not given)	6.8%	nt	nt	12.6%
COc1ccc(N/C(=C(/C(Cl)=C(Cl)Cl)[N+](=O)[O-])n2nnc3ccccc32)cc1	nt	nt	4.1%	nt
Cc1cccc(-c2nc(CS(=O)CC(=O)NC3CCCC(C)C3C)c(C)o2)c1 (stereo not given)	-5.0%[57.1 µM]	0.4	nt	15.8µM*
CC(=O)c1cccc(OCc2cc(C(=O)N(C)C(C)c3ccccn3)no2)c1 (stereo not given)	4.2%	-5.2	5.9%	50.1µM*
COC(=O)[C@]12C[C@H](CC(=O)NCCCCc3ccccc3)C(=O)N(Cc3ccco3)C1=C[C@H](C(C)(C)C)O[C@@H]2C	nt	0.1	nt	nt
CCCCc1nc(NCCNC(=O)c2ccco2)c(C#N)c2c1CSC(C)(C)C2	76.8%	-3.5	-4.2%	50.1µM*
CCOC(=O)c1cc(C)n(CC2CCC(C(=O)Nc3ccc(C(C)=O)cc3)CC2)c1C (stereo not given)	-3.3%	-8.9	nt	11.8%
COC(=O)C1=C(C)N(Cc2ccco2)C(=O)/C1=C\c1ccc(N(C)C)cc1	-5.0%	-3.5	-2.7%	1.3%
Clc1ccc(CSc2nnc(-c3cccnc3)n2Cc2ccco2)c(Cl)c1	-10.1%	-3.0	1.9%	39.8µM*
SMILES	TrxR1 substrate	PI4K2A block	GALK inh	TrxR1 inh
O=C(c1cc(-c2ccc(Cl)cc2)on1)N1CCOCC1	4.1%[57.1 µM]	0.4	-0.5%	7.9%
COc1ccc(/C=N/NC(=O)c2cccc(C(=O)N/N=C/c3ccc(OC)cc3)n2)cc1	46.0%	-4.0	2.6%	50.1µM*
CCOC(=O)Nc1ccc2c(c1)N(C(=O)CCN1CCOCC1)c1ccccc1S2=O (stereo not given)	1.6%	16.8	1.4%	31.6µM*
Cc1ccccc1C(=O)NC(=S)Nc1ccc(N2CCOCC2)cc1	-12.0%	-3.8	6.8%	56.2µM*
COc1ccc(C(=O)Nc2nc3ccccc3s2)c(OC)c1	14.7%	-28.8	9.6%	20.9%
O=C(NCC1CN(c2ccc(N3CCOCC3=O)cc2)C(=O)O1)c1ccc(Cl)s1 (stereo not given)	nt	-0.7	nt	nt
COCCNC(=O)c1noc2c1CCc1cc(OC)ccc1-2	5.3%	0.7	1.9%	?
Cc1cccc(OC(=O)c2cc(-c3ccc4c(c3)OCCO4)on2)c1	-2.6%	-2.7	nt	1.9%
Cc1oc(-c2cccs2)nc1CS(=O)CC(=O)NC1CCCCCC1 (stereo not given)	4.6%[57.1 µM]	-11.5	1.4%	5.01µM*
Cc1ccc(/C=C/C(=O)N2CCN(S(=O)(=O)c3c(C)c(C)cc(C)c3C)CC2)o1	-4.0%[11.4 µM]	-5.1	0.1%	-76.4%[57.1 µM]
Nc1nc(SCC(=O)O)c2[nH]cnc2n1	5.5%[0.0914 µM]	nt	nt	10.4%
CCCn1c(C)cc(/C=C(\C#N)C(=O)OCC(=O)NC(=O)NCC)c1C	10.0%	7.6	-0.5%	11.2%[57.1 µM]
Brc1ccc(C2Nc3cccc4cccc(c34)N2)s1	-3.6%	-28.6	1.4%	5.01µM*
Cc1ccc(-c2cc(C(=O)NCCCN3CCOCC3)no2)cc1	13.3%	3.8	-1.6%	2.3%
COC(=O)Oc1c(Br)c(=O)oc2ccccc12	-1.9%	-4.8	nt	7.94µM*
COCC(C)NC(=O)c1noc2c1CCc1cc(OC)ccc1-2 (stereo not given)	0.5%	-2.8	-2.2%	10µM*
Cc1ccc(C)c(NC(=S)Nc2cccc3cnccc23)c1	-1.5%	-55.4*	9.6%	?
O=C(O)c1cccc(C(=O)Cc2ccccc2)c1	-0.6%	-70.8*	4.7%	0.2%
CC(C)c1cnc2c(c1SCC(=O)N1CCCCC1)c(=O)n(C)c(=O)n2C	1.2%[57.1 µM]	-4.2	nt	5.6%[57.1 µM]
CC(/C=N/n1c(-c2ccc(C)cc2)n[nH]c1=S)=C\c1ccco1	0.6%	-2.5	0.8%	?
CCOC(=O)Cc1csc(NC(=O)/C=C/c2ccco2)n1	-3.4%	-5.4	-0.3%	79.4µM*
Cc1c(C(c2cccc(O)c2)c2c(C)n(C)n(-c3ccccc3)c2=O)c(=O)n(-c2ccccc2)n1C	-10.3%	-1.5	-0.8%	-10.0%
O=C(NC(=S)Nc1nc(-c2cccc([N+](=O)[O-])c2)cs1)c1cc(Cl)ccc1Cl	3.0%[57.1 µM]	2.8	5.9%	28.2µM*
COc1cccc(/C=C2\CCc3ccccc3C2=O)c1	6.4%[57.1 µM]	-69.5*	15.3%	8.7%[57.1 µM]
CCOc1ccc(NC(=O)CSc2nc3nc(C)c(Cc4ccccc4)c(C)n3n2)cc1	-3.4%[57.1 µM]	-1.9	nt	14.6%[57.1 µM]
CCOc1ccc(C(=O)CC(C(=O)O)N2CCN(Cc3ccccc3)CC2)cc1 (stereo not given)	-9.1%	-12.7	nt	15.8µM*
Cc1ccc(NC(=O)N2CCc3c([nH]c4ccccc34)C2c2ccccc2F)c(Cl)c1 (stereo not given)	-4.0%	0.4	nt	16.3%
O=C(COC(=O)C12CC3CC(CC(Cl)(C3)C1)C2)NCc1ccco1	2.4%[0.457 µM]	nt	nt	14.8%
Cc1nc2ccc(S(=O)(=O)NCC(=O)NCc3ccccc3Cl)cc2s1	nt	-0.5	nt	nt
O=c1[nH]nc(-c2ccc([N+](=O)[O-])o2)c(=O)[nH]1	-5.2%	-3.9	nt	12.6µM*
